Laboratory results from PubChem BioAssay (Tox21).
Inconclusive results are not listed. The source made the active and inactive calls. Unless noted, calls come from the whole dose curve; as a rule, active = well fitted curve in the direction sought with a large enough effect in the repeat runs; inconclusive = weak or mixed curves; inactive = no such curve, though single readings can be large; an effect the other way counts as inactive or inconclusive.

Assays:
[1] = qHTS assay to identify small molecule antagonists of the retinoid-related orphan receptor gamma (ROR-gamma) signaling pathway - cell viability counter screen (AID 1159520); note: % is set by controls: 0 for no effect and ±100 for the full control effect; nearly all actives have a fitted effect of over 50% in size
Outline: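 Tet-on ROR gamma CHO cells were given compounds for 2 hr, then doxycycline hyclate at 1 uM final, and incubated 16 hr at 37 C. Viability was measured as ATP content by CellTiter-Glo luminescence.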

[2] = target: Nuclear receptor ROR-gamma (Homo sapiens) (UniProt P51449); assay: qHTS assay to identify small molecule antagonists of the retinoid-related orphan receptor gamma (ROR-gamma) signaling pathway (AID 1159521;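 note: CHO cells with doxycycline inducible ROR-gamma driving an RORE luciferase reporter; top concentration of the series differs between compounds; % is set by controls: 0 for no effect and ±100 for the full control effect; nearly all actives have a fitted effect of over 50% in size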)
Outline: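 Cells were plated, rested 4 h at 37 C, exposed to compounds for 2 h, then given 1 uM final doxycycline hyclate to induce RORγ expression. After 16 h, ONE-Glo luminescence from the ROR response element reporter was measured.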

[3] = qHTS assay to identify small molecule agonists of the AP-1 signaling pathway - cell viability counter screen (AID 1159525; calls by dose curve; note: nearly all actives have a fitted effect of over 55% in size)
Outline: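 Same-well cytotoxicity counter screen of the Tox21 10K library in ME-180 cells. The readout is ATP-dependent luminescence after 5 h compound treatment. Data are normalised to DMSO and tetra n-octyl ammonium bromide controls.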

[4] = qHTS assay to identify small molecule agonists of the AP-1 signaling pathway (AID 1159526; calls by dose curve; note: % is set by controls: 0 for no effect and ±100 for the full control effect)
[5] = target: Retinoic acid receptor RXR-alpha (Homo sapiens) (UniProt P19793); assay: qHTS assay to identify small molecule agonists of the RXR signaling pathway (AID 1159527; calls by dose curve; note: % is set by controls: 0 for no effect and ±100 for the full control effect; nearly all actives have a fitted effect of over 35% in size)
Chain of Retinoic acid receptor RXR-alpha (Homo sapiens) (P19793 whole entry, looked up): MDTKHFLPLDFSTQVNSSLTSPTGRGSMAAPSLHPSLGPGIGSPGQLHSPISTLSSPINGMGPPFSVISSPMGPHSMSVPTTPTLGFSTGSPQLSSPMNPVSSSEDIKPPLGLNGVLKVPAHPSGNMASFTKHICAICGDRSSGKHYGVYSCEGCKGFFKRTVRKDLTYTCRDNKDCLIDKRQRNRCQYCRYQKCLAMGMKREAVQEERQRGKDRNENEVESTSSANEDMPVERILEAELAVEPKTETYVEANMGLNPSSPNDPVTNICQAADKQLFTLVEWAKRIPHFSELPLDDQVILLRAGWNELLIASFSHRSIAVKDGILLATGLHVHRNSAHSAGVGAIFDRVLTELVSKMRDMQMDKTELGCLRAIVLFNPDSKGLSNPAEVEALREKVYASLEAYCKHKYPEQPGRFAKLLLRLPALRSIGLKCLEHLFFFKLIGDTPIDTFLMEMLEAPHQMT
Outline: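 Cells plated at 2,000/well, rested 5 hr at 37 C, pin-dosed with DMSO compound solutions, incubated 16 hr, then loaded with B/G FRET substrate for 2 hr at RT before dual-emission fluorescence reading.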

[6] = qHTS assay to identify small molecule antagonists of the retinoid acid receptor (RAR) signaling pathway - cell viability counter screen (AID 1159551); note: % is set by controls: 0 for no effect and ±100 for the full control effect; nearly all actives have a fitted effect of over 35% in size
Outline: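 Measured by luminescent ATP detection, viability reflects C3RL4 cells treated 6 h at 37 C with test chemicals in the presence of 1 uM (final) retinol.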

[7] = qHTS assay to identify small molecule antagonists of the retinoic acid receptor (RAR) signaling pathway (AID 1159552; note: % is set by controls: 0 for no effect and ±100 for the full control effect; nearly all actives have a fitted effect of over 50% in size)
Outline: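 Retinol at 1 uM final stimulated RARE-luciferase expression in C3RL4 cells exposed to test compounds for 6 hr at 37 C. Reduced luminescence, read 30 min after detection reagent, indicated pathway antagonism.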

[8] = qHTS assay to identify small molecule antagonists of the estrogen related receptor (ERR) signaling pathway from Tox21 library - cell viability counter screen (AID 1224834); note: % is set by controls: 0 for no effect and ±100 for the full control effect; nearly all actives have a fitted effect of over 30% in size
Outline: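 Seeded ERR cells were rested 6 h at 37 C/5% CO2 before compounds, positive and negative controls or DMSO were added. Incubation continued for 17.5 h, and viability was then quantified by CellTiter-Fluor fluorescence.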

[9] = target: Luciferin 4-monooxygenase (Photinus pyralis) (UniProt P08659); assay: qHTS assay to identify small molecule inhibitors of firefly luciferase (AID 1224835); note: series mostly up to about 120 µM; % is set by controls: 0 for no effect and ±100 for the full control effect; nearly all actives have a fitted effect of over 25% in size
Chain of Luciferin 4-monooxygenase (Photinus pyralis) (P08659 whole entry, looked up): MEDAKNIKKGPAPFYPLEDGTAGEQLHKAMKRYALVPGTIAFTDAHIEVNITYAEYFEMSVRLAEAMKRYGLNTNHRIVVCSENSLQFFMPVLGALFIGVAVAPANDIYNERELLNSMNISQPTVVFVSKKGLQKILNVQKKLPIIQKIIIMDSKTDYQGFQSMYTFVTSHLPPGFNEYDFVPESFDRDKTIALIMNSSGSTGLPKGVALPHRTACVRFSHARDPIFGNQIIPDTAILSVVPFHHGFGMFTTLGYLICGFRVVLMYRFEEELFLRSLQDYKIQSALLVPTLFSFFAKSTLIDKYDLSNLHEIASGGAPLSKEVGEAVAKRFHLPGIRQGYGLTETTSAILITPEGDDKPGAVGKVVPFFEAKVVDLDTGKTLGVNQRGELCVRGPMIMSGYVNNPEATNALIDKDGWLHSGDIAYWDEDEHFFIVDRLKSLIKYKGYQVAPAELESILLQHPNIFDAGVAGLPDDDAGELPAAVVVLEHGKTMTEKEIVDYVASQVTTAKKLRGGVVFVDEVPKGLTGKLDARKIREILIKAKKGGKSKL
Outline: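 Biochemical qHTS: compounds run as interplate titrations against purified firefly enzyme, with D-luciferin and ATP each at its KM concentration. Light output recorded by CCD imaging.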

[10] = qHTS assay to identify small molecule agonists of the constitutive androstane receptor (CAR) signaling pathway - cell viability counter screen (AID 1224836); note: series mostly up to about 92 µM; % is set by controls: 0 for no effect and ±100 for the full control effect; nearly all actives have a fitted effect of over 45% in size
Outline: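 Cells were seeded and incubated 4 hrs. Compounds were added across 15 concentrations together with PK11195 at 0.75 uM final. Plates were incubated 23 hrs at 37 C. CellTiter-Fluor was added and fluorescence measured.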

[11] = qHTS assay to identify small molecule agonists of the RXR signaling pathway - cell viability counter screen (AID 1159529);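 note: HEK 293T cells carrying an RXR-alpha UAS beta-lactamase reporter; series mostly up to about 77 µM; % is set by controls: 0 for no effect and ±100 for the full control effect; nearly all actives have a fitted effect of over 50% in size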
Outline: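 Steps: seed RXR-alpha-UAS-bla HEK 293T cells in assay medium containing 2% charcoal-stripped FBS; incubate 5 hr; add compounds in DMSO; incubate 16 hr at 37 C; after the bla read, add CellTiter-Glo and read luminescence at 30 min.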

OCCC(O)CO (centres undefined)
inactive: Potency [1] | Potency [2] | Potency [3] | Potency [4] | Potency [5] | Potency [6] | Potency [7] | Potency [8] | Potency [9] | Potency [10]

O=C1OC(=O)c2ccc3c4c(ccc1c24)C(=O)OC3=O
inactive: Potency [1] | Potency [2] | Potency [3] | Potency [4] | Potency [5] | Potency [6] | Potency [7] | Potency [8] | Potency [9] | Potency [10]

CCCC(O)C(O)CO (centres undefined)
inactive: Potency [1] | Potency [2] | Potency [3] | Potency [4] | Potency [5] | Potency [11] | Potency [6] | Potency [7] | Potency [8] | Potency [10]

CN1CN(C)CN(C)C1
inactive: Potency [1] | Potency [2] | Potency [3] | Potency [4] | Potency [5] | Potency [11] | Potency [6] | Potency [7] | Potency [8] | Potency [10]

CCCCCCCCCCCCCCCCCO
inactive: activity, negative = cytotoxicity [1] -0.0509% [at 19 µM] | activity change, negative = inhibition [2] -0.415% [at 19 µM] | viability change, negative = cytotoxic [3] -0.925% [at 15.8 µM] | activation [4] -5.53% [at 15.8 µM] | activation [5] 2.15% [at 15.8 µM] | activity change, negative = cytotoxicity [6] 0.141% [at 19 µM] | activity, negative = inhibition [7] -5.96% [at 19 µM] | viability change, negative = cytotoxic [8] 0.981% [at 19 µM] | activity change, negative = inhibition [9] 3.61% [at 23.6 µM] | viability change, negative = cytotoxic [10] 0.185% [at 19 µM]

CCCCCCCC(=O)OCC
inactive: Potency [1] | Potency [2] | Potency [3] | Potency [4] | Potency [5] | Potency [6] | Potency [7] | Potency [8] | Potency [9] | Potency [10]

CCCCOCC
inactive: Potency [1] | Potency [2] | Potency [3] | Potency [4] | Potency [11] | Potency [6] | Potency [7] | Potency [8] | Potency [9] | Potency [10]

CCCCCCCCCCCCCc1ccccc1
inactive: Potency [1] | Potency [2] | Potency [3] | Potency [4] | Potency [5] | Potency [11] | Potency [6] | Potency [7] | Potency [8] | Potency [10]

CC(=O)C=O
inactive: Potency [1] | Potency [2] | Potency [3] | Potency [4] | Potency [5] | Potency [6] | Potency [7] | Potency [8] | Potency [9] | Potency [10]

CC(C)(C)c1n[nH]c(=O)n(N)c1=O
inactive: Potency [1] | Potency [2] | Potency [3] | Potency [4] | Potency [11] | Potency [6] | Potency [7] | Potency [8] | Potency [9] | Potency [10]

CCc1c(Br)c(Br)c(Br)c(Br)c1Br
inactive: Potency [1] | Potency [2] | Potency [3] | Potency [4] | Potency [11] | Potency [6] | Potency [7] | Potency [8] | Potency [9] | Potency [10]

COc1ccccc1C=O
inactive: Potency [1] | Potency [2] | Potency [3] | Potency [4] | Potency [5] | Potency [11] | Potency [6] | Potency [7] | Potency [8] | Potency [10]

CCCCCCCC(OC)OC
inactive: Potency [1] | Potency [2] | Potency [3] | Potency [4] | Potency [11] | Potency [6] | Potency [7] | Potency [8] | Potency [9] | Potency [10]

CC1=CCC(=O)O1
inactive: Potency [1] | Potency [2] | Potency [3] | Potency [4] | Potency [5] | Potency [6] | Potency [7] | Potency [8] | Potency [9] | Potency [10]

OCCN1CN(CCO)CN(CCO)C1
inactive: Potency [1] | Potency [2] | Potency [3] | Potency [4] | Potency [11] | Potency [6] | Potency [7] | Potency [8] | Potency [9] | Potency [10]

Brc1ccccn1
inactive: Potency [1] | Potency [2] | Potency [3] | Potency [4] | Potency [11] | Potency [6] | Potency [7] | Potency [8] | Potency [9] | Potency [10]

CCCCCCCCCCc1ccccc1
inactive: Potency [1] | Potency [2] | Potency [3] | Potency [4] | Potency [11] | Potency [6] | Potency [7] | Potency [8] | Potency [9] | Potency [10]

Clc1cc(Cl)c(-c2c(Cl)c(Cl)cc(Cl)c2Cl)cc1Cl
inactive: Potency [1] | Potency [2] | Potency [3] | Potency [4] | Potency [11] | Potency [6] | Potency [7] | Potency [8] | Potency [9] | Potency [10]

CCN(CC)c1cccc(C)c1
inactive: Potency [1] | Potency [2] | Potency [3] | Potency [4] | Potency [11] | Potency [6] | Potency [7] | Potency [8] | Potency [9] | Potency [10]

COc1cccc(O)c1
inactive: Potency [1] | Potency [2] | Potency [3] | Potency [4] | Potency [11] | Potency [6] | Potency [7] | Potency [8] | Potency [9] | Potency [10]

C/C=C/c1ccc(OC)c(OC)c1
inactive: Potency [1] | Potency [2] | Potency [3] | Potency [4] | Potency [5] | Potency [6] | Potency [8] | Potency [9] | Potency [10]
